Test results as given in PubChem BioAssay AID697 (Columbia University Molecular Screening Center, 2007).
Among all 96,000 compounds or so, about 100 (0.1%) were called active.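 How the source made its calls: active means activation at 2 µM above a set limit, the mean plus 5 SD (cut at about 37% in these data); inactive means the rest.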 The entries come from a sample that favours actives as a whole.

Each compound was assayed against Tyrosine-protein phosphatase non-receptor type 22 (Homo sapiens) (UniProt Q9Y2R2) (assay: enhancers of human PTPN22 catalytic activity – biochemical, DiFMUP fluorescence, 2 µM, primary screen (AID 697)). Details: recombinant LYP, at 2 µM, active compounds read high, 0 = plate median, 100 = signal doubled.
Sequence of Tyrosine-protein phosphatase non-receptor type 22 (Homo sapiens) (Q9Y2R2 whole entry, looked up): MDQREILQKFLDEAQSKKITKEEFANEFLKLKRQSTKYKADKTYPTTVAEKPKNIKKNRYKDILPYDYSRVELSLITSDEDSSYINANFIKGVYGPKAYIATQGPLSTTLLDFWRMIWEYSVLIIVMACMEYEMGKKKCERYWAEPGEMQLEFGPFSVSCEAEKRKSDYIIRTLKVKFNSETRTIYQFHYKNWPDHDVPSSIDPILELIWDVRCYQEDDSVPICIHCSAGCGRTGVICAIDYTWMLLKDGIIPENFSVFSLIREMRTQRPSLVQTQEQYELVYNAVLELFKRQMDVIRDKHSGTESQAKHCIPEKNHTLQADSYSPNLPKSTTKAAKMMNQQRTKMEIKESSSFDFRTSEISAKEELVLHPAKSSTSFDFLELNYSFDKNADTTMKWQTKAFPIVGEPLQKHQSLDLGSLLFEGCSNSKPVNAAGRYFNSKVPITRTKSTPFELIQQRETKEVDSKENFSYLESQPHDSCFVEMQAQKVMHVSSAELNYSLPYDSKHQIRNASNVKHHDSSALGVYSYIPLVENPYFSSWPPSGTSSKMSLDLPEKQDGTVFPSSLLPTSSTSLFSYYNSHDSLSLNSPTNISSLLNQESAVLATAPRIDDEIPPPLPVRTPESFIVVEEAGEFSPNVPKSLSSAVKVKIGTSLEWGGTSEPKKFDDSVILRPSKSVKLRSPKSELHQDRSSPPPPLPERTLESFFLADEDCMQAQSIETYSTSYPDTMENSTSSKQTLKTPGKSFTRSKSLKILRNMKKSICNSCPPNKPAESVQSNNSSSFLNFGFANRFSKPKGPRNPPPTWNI

activation, active:
Cc1ccccc1NC(=O)c1cc(S(=O)(=O)N2CCOCC2)cs1 38%

activation, inactive:
CCOc1c2ccc(C(=O)NCc3ccc(OC(F)(F)F)cc3)cc2nn1C 10%
CS(=O)(=O)N(CC(=O)N1CCN(Cc2ccccc2)CC1)c1ccc2c(c1)OCCO2 -3.3%
CO/N=C/c1ccc(N2CCN(C(=O)c3cccc(Cl)c3)CC2)c([N+](=O)[O-])c1 -0.2%
COc1cc(/C=C2/C(=O)ON=C2C)ccc1OCc1ccccc1F 6.2%
Cc1cc(C)n2nc(C(=O)NC(C)(C)C)nc2n1 3.4%
CCN(CC)CCNc1ccc(Cl)cc1[N+](=O)[O-] 14%
CCOC(=O)CNC(=O)CSc1nc2cccnc2n1CC -4.9%
CS(=O)(=O)N(Cc1ccc(Cl)cc1)c1ccc(C(=O)NCCSCc2ccco2)cc1 10.1%
CC(C)CC(=O)N1CCC(O)(CS(=O)(=O)Cc2ccccc2)CC1 -3.4%
COC(=O)CSc1nc2c(c(C3CC=CCC3)c1C#N)CCC2 (stereo unspecified) -5.9%
Cc1c(Nc2cc(N3CCCC(C)C3)c3nonc3c2[N+](=O)[O-])c(=O)n(-c2ccccc2)n1C (stereo unspecified) 3.1%
OC(COc1ccc2ccccc2c1)Cn1cncn1 (stereo unspecified) -5.7%
COc1ccc2c(c1)cc1n2CCN=C1NN 0.1%
Cc1ccc(C(=O)Nc2ccccc2C(=O)NC2CCCCC2)cc1S(=O)(=O)N1CCOCC1 -0.7%
COc1ccc(NS(=O)(=O)c2ccc(NC(=S)NC(=O)CC(C)C)cc2)cc1 4.5%
O=C(Nc1ccc2c(c1)CCC2)c1cccc(S(=O)(=O)N2CCN(c3ccc(F)cc3)CC2)c1 -11.2%
COc1ccccc1C(=O)Nc1ccc(NC(=O)c2ccco2)c(C)c1 7.2%
O=C(CN1CCN(c2ccc(Cl)cc2)CC1)N1CCCC1 -12%
CCc1ccc(C2C(C#N)=C(N)Oc3n[nH]c(CC(=O)OC)c32)cc1 (stereo unspecified) 5.3%
CC(C)c1cc(C(=O)O)n[nH]1 1.7%
CCOc1ccc(-c2nc(C)sc2CC(=O)O)cc1 14.3%
COc1ccc(NC(=O)C2C3C=CC(C3)C2C(=O)NCc2ccccn2)c(OC)c1 (stereo unspecified) -5%
COCCn1c(=S)[nH]c2cc(C(=O)NCCc3ccc(OC)c(OC)c3)ccc2c1=O -10.7%
CCOC(=O)N1CCN(Cc2nc(N)nc(Nc3ccc(C)cc3)n2)CC1 7.7%
CC1(C)CCc2nc(SCc3ccccc3)c(C#N)cc2C1 7.1%
Cc1ccc(-c2nc3ccccc3[nH]2)cc1NC(=O)c1sc2ccccc2c1Cl -22.6%
CCn1c(C)nc2c1C(=O)c1ccccc1C2=O -0.9%
COc1ccccc1C(=O)N1CC2(C)CC1CC(C)(C)C2 (stereo unspecified) -6%
CCCCCOC(=O)c1ccc(N2C(=O)C3C4C=CC(C4)C3C2=O)cc1 (stereo unspecified) 12.4%
CN(C)c1ccc(/C=C2\NC(=S)N(Cc3ccccc3)C2=O)cc1 -19.7%
Cc1nn(Cc2ccc(F)cc2)c(C)c1NC(=O)c1noc2c1CCc1ccccc1-2 7.1%
N#Cc1ccsc1NC(=O)CN1CCCCC1 5.2%
CC(=O)NC1=NN(C(C)=O)C(C)(c2ccc(Cl)s2)S1 (stereo unspecified) 5.6%
COc1cc(C(=S)N2CCOCC2)cc(OC)c1OC(=O)c1cc([N+](=O)[O-])cc([N+](=O)[O-])c1 -4.3%
CCn1c(/C=C/c2ccc([N+](=O)[O-])o2)nc2ccccc2c1=O -10.9%
Cc1ccccc1-n1c(C)cc(/C=C2\NC(=O)NC2=O)c1C 12.1%
COC(=O)C1(O)CC(C(C)C)=NN1C(=O)c1ccc(Cl)cc1 (stereo unspecified) -5.9%
CCCc1nc2ccccc2c(C(=O)OCC(=O)c2ccc3c(c2)NC(=O)CO3)c1CC 3.9%
CCOC1CS(=O)(=O)CC1OCC (stereo unspecified) 6.4%
COC(=O)c1cccc(N(C(=O)c2ccco2)C(C(=O)NC2CCCC2)c2ccco2)c1 (stereo unspecified) 6.5%
Cn1c(CO)cnc1SCc1ccccc1 5.8%
O=C(NN1C(=O)C2C3C=CC(C4CC34)C2C1=O)c1ccc(Cl)cc1 (stereo unspecified) 3.3%
CC(C)CNC(=O)CC(c1ccccc1)c1c(O)ccc2ccccc12 (stereo unspecified) -3.2%
O=C(COC(=O)c1ccccc1SCC(=O)NC1CCCCC1)NC1CCCCC1 -5.6%
CCn1c(-c2ccoc2C)n[nH]c1=S 7.5%
Cc1noc(C)c1CSCC(=O)Nc1nc2ccc(Oc3ccccc3)cc2s1 1.8%
O=C(CCNS(=O)(=O)c1ccccc1C(F)(F)F)NCc1ccc2c(c1)OCO2 13.9%
COC(=O)[C@@H](NC(=O)Nc1cc(Cl)ccc1C)C(C)C 8.5%
COc1ccc(OC)c(-n2nnnc2SCC(=O)Nc2cc(C)ccc2OC)c1 2.6%
CCSc1ccccc1C(=O)NCc1ccc(OC)cc1 -18.7%
COc1cccc2cc(C(=O)N3CCN(C(=O)c4ccccc4)CC3)c(=O)oc12 17.4%
CCOC(=O)N1CCC(N(CCOC)C(=O)Nc2ccc(C)c(C)c2)CC1 -11.9%
c1ccc(-c2nc(NCc3ccco3)c3ccccc3n2)cc1 8%
COC(=O)/C=C/C(=O)NCc1ccco1 -5.4%
Cc1cccc(C)c1OC(=O)CSc1nnc(-c2ccccc2)o1 1.3%
O=C(NC1CCCCC1)c1ccc(CNc2c(N3CCOCC3)c(=O)c2=O)cc1 10.2%
COC(=O)c1ccccc1Sc1c(/C=N/OCc2ccc(Cl)cc2)c(C(F)(F)F)nn1C -3.5%
COc1ccc(N2CCN(C(=O)CNC(=O)c3ccc(C(C)(C)C)cc3)CC2)cc1 -8.3%
COC(=O)CSc1nc(C)c2ccc(OC)cc2n1 -3.9%
COc1ccc(NC(=O)CC2COc3ccccc3O2)c(OC)c1 (stereo unspecified) 0.8%
Cc1ccc(-n2c(=O)c(C#N)cc3c(=O)n4ccccc4nc32)cc1C 5.7%
O=C(Nc1ccc2nc3n(c(=O)c2c1)CCCCC3)c1ccccc1Cl -2.7%
COc1cc2c(cc1OC)C(C(C)C)=NC(C)(C)C2 12.3%
O=C(CCCn1c(SCC(=O)c2ccccc2)nc2ccccc2c1=O)NCC1CCCO1 (stereo unspecified) -4.2%
O=C(NCCCn1ccnc1)Nc1ccc(Cl)cc1Cl 0.8%
O=C(CSCc1ccc([N+](=O)[O-])cc1)Nc1cccc(C(=O)Nc2ccccc2C(=O)O)c1 1.6%
Cc1ccn(C(CC(=O)c2ccc(Br)cc2)C(=O)O)n1 (stereo unspecified) -7.9%
COC(=O)c1cccc(-n2[nH]nnc2=S)c1 -1.7%
COc1ccc(C(=O)Cc2cnn(-c3ccccc3)c2)c(O)c1 -3%
Cc1ccc(NC(=O)CN2CCc3ccccc3C2)cc1 -4.9%
Cc1cccc(NC(=O)c2ccc(OCC(=O)NCc3ccccc3)cc2)c1C 6%
Clc1ccc(-n2nnnc2-c2cnc(-c3ccccn3)nc2-c2cccs2)cc1 3.1%
COC(=O)c1ccccc1NC(=O)Cc1ccccc1OC -0.7%
CN(C)c1ccc(NC(=S)N(CCc2ccccc2)C2CC(=O)N(c3c(Cl)cccc3Cl)C2=O)cc1 (stereo unspecified) -8.5%
COc1cccc(N(CC(=O)NCCSc2ccccn2)S(C)(=O)=O)c1 -4.5%
O=C(Nc1cc2ccccc2oc1=O)C1CCCCC1 -7.9%
O=C1CC(C(F)(F)C(F)(F)C(F)(F)C(F)(F)F)=Nc2ccccc2N1 1.9%
CCCCNC(=O)c1onc(CSc2cccc(OC)c2)c1C(=O)O 4.5%
COc1ccc(CCN(C(=O)COc2ccccc2)c2nc(-c3ccccc3)cs2)cc1OC -13.3%
Cc1nc(NC2=NC(C(=O)Nc3ccc(Cl)cc3)CC(=O)N2)nc2ccccc12 (stereo unspecified) -2.8%
CCN(CC)C(=O)CSc1nc2ccccc2o1 8.6%
Cc1noc(NS(=O)(=O)c2ccc(N/C=C/C(=O)c3ccccc3)cc2)c1C 1.5%
COCc1cc(C)nc2sc3c(=O)n(-c4cccc5ccccc45)nnc3c12 -7.5%
O=C(CN1C(=O)NC(Cc2ccccc2)(Cc2ccccc2)C1=O)NCC1CCCCC1 0.3%
COC(=O)C1=C(C(=O)OC)C2(OC1c1ccc(Br)cc1)C(=O)c1ccccc1C2=O (stereo unspecified) -2.6%
COc1cc(C)c(C(C)C)cc1S(=O)(=O)n1ccnc1 9.7%
Cc1ccccc1OCc1nnc(SCC(=O)N2c3ccccc3Sc3ccc(Cl)cc32)o1 4.7%
N#CCSc1nc2ccc(N3CCOCC3)cc2c(=O)n1CCc1ccccc1 3.3%
CCOc1ccc(NC(=O)C2CC(=O)N=C(N)S2)cc1 (stereo unspecified) -0.7%
CCn1nccc1C(=O)Nc1ccc(S(=O)(=O)NC23CC4CC(CC(C4)C2)C3)cc1 4.2%
Cc1onc(-c2ccccc2Cl)c1C(=O)OCC(=O)c1ccccc1 13.5%
Cc1ccc(C2=CSC3=NS(=O)(=O)CCN23)cc1C -4.4%
CCc1ccc(C(=O)CSc2nnc(C)c(=O)[nH]2)cc1 -2.7%
CSCCC(NS(=O)(=O)c1ccc2c(c1)oc(=O)n2C)C(=O)NC1CCCc2ccccc21 (stereo unspecified) -8.6%
CCSc1nnc(-c2cc3c(s2)-c2ccccc2CC3)o1 -3.7%
